# Inconclusive results are not listed. A call without a number means that no potency is given here. Activity calls are given as the source filed them. Unless noted, calls come from the whole dose curve; as a rule, active = well fitted curve in the direction sought with a large enough effect; inconclusive = small, poorly fitted or top-dose-only effect, or another doubt; inactive = no such curve, though single readings can be large; an effect the other way counts as inactive or inconclusive.
# Tests used:
# [1] = target: Luciferin 4-monooxygenase (Photinus pyralis) (UniProt P08659); experiment: Primary firefly luciferase (FLuc) qHTS assay for identification of artifact compounds. (AID 1845220); conditions: outcome: dose series up to 54.1 µM; note: nearly all actives have a fitted effect of over 60% in size
# Outline: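 D-luciferin and ATP (10 uM each, final) in Tris acetate buffer pH 7.6 were incubated with compounds for 15 min at room temperature. The reaction was started with 10 nM Photinus pyralis luciferase and luminescence read after 5 min. Percent inhibition was fitted to a 4-parameter Hill equation.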
# [2] = Primary fluorescence-based thiol-reactive (MSTI) qHTS assay for identification of artifact compounds. (AID 1845221);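 note: thiol-reactive compounds lower the probe fluorescence signal; nearly all actives have a fitted effect of over 65% in size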
# Outline: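 One-hour, room-temperature, dark incubation of compound with 4 uM MSTI in PBS (pH 7.4, 2% DMSO) precedes a fluorescence read at 525 nm excitation, 598 nm emission; Hill-equation fitting yields concentration-response values.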
# [3] = tested on: Nanoluciferase (engineered Oplophorus gracilirostris luciferase); experiment: Primary Nanoluciferase (NLuc) qHTS assay for identification of artifact compounds. (AID 1845222)
# Outline: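 Diluted conditioned medium from NLuc-expressing S16 cells treated with compounds for 15 min at room temperature, then Nano-Glo substrate added; luminescence read after 5 min. Percent inhibition versus no-enzyme and DMSO controls fitted to 4-parameter Hill equation.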
# [4] = Primary redox qHTS assay for identification of artifact compounds. (AID 1845223)
# Outline: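 Amplex Red (25 uM) and HRP (250 mU/mL) in HBSS, with compounds for 15 min, then 250 uM DTT for 30 min, room temperature, dark. Fluorescence 525/598 nm read; normalized to DMSO and 10 uM DA3003; Hill fit.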
# [5] = qHTS profiling for inhibitors of Plasmodium falciparum proliferation (AID 504749); note: nearly all actives have a fitted effect of over 60% in size; note: potency is the fitted concentration of half-maximal effect; conditions: P. falciparum in erythrocytes, SYBR Green DNA, 72 h
# Outline: (§1)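 P. falciparum-infected erythrocytes (0.3% parasitemia, 2.5% hematocrit) incubated with compound 72 h at 37 C, 5% CO2. Parasite DNA detected by SYBR Green after lysis, overnight at room temperature; normalised to 0.29 uM artemisinin and DMSO.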
# 3D7 = experiment: as above; conditions: P. falciparum in erythrocytes, SYBR Green DNA, 72 h; series mostly up to 28.7 µM
# Outline: as §1
# 7G8 = experiment: as above; conditions: P. falciparum in erythrocytes, SYBR Green DNA, 72 h; series mostly up to 28.7 µM
# Outline: as §1
# AA1029 = experiment: as above; conditions: P. falciparum in erythrocytes, SYBR Green DNA, 72 h; series mostly up to 28.7 µM
# Outline: as §1
# [6] = target: Cytochrome P450 3A4 (Homo sapiens) (UniProt P08684); experiment: qHTS for inhibitors of CYP3A4 against the NCATS DSHEA and TCM libraries (AID 1919971);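 note: inhibition lowers luminescence from luciferin made by CYP3A4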
# Outline: (§2)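 Read-out is luminescence after P450-Glo detection (30 min, RT). Before that: 15 min compound–enzyme preincubation, then 30-45 min reaction with 1x NADPH regeneration solution, substrate concentration isoform-specific.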
# [7] = target: Cytochrome P450 2D6 (Homo sapiens) (UniProt P10635); experiment: qHTS for inhibitors of CYP2D6 against the NCATS DSHEA and TCM libraries (AID 1919972)
# Outline: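 Luminescent P450-Glo read-out of CYP2D6 turnover of a luciferin substrate after NADPH-driven reaction of 30-45 min at room temperature. Compounds were first preincubated 15 min with enzyme at titrated concentrations; quinidine was the intraplate control.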
# [8] = target: Cytochrome P450 2C9 (Homo sapiens) (UniProt P11712); experiment: qHTS for inhibitors of CYP2C9 against the NCATS DSHEA and TCM libraries (AID 1919973);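 note: luminogenic pro-luciferin CYP2C9 substrate turned into luciferin with NADPH regeneration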
# Outline: as §2
# [9] = target: Cytochrome P450 2C19 (Homo sapiens) (UniProt P33261); experiment: qHTS for inhibitors of CYP2C19 against the NCATS DSHEA and TCM libraries (AID 1919974);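 note: luminescence from luciferin released by CYP2C19 oxidation of a pro-luciferin substrate; potency is the fitted concentration of half-maximal effect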
# Outline: as §2
# [10] = KB-3-1 P-gp reporter qHTS against the NCATS DSHEA and TCM libraries (AID 1919975)
# Outline: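 Cell viability qHTS: 500 KB-3-1 cells/well, substances in titration, ~72 h, 37C; luminescent CellTiter-Glo read.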
# [11] = qHTS Counterscreen for compound interference against the NCATS DSHEA and TCM libraries (AID 1919978); conditions: firefly luciferase detection reagent interference, luminescence;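 note: compounds preincubated with 1 µM D-luciferin or buffer before detection reagent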
# Outline: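 Interference check: test samples were incubated with D-luciferin (final 1 uM) or buffer only for 15 min, room temperature, in a qHTS titration up to 39.8 uM, then developed with detection reagent and read by luminescence.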
# [12] = Dual reporter qHTS for agonist of Pregnane X Receptor (hPXR) against the NCATS DSHEA and TCM libraries: Fluorescence readout (AID 1920058)
# Outline: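 HepG2 hPXR-Luc, 2000 cells/well, 5 h attach; cpds ~24 h, 37 °C/5% CO2; CellTiter-Fluor 1 h; fluor. Ex/Em 405/540 nm = viability.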
# [13] = target: Nuclear receptor subfamily 1 group I member 2 (Homo sapiens) (UniProt O75469); experiment: Dual reporter qHTS for agonist of Pregnane X Receptor (hPXR) against the NCATS DSHEA and TCM libraries: Luminescence readout (AID 1920059)
# Outline: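 hPXR-Luc HepG2 cells, 2000/well in 5% charcoal-stripped FBS medium, attached 5 h, then exposed 24 h at 37C to compounds. Viability by CellTiter-Fluor, then luciferase luminescence with ONE-Glo.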
# [14] = Dual reporter qHTS for antagonist of Pregnane X Receptor (hPXR) against the NCATS DSHEA and TCM libraries: Fluorescence Readout (AID 1920061)
# Outline: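 In antagonist mode, 2 uM rifampicin was added to hPXR-Luc HepG2 cells alongside test substances, incubated 24 h at 37 C; luminescence gave reporter activity, and CellTiter-Fluor fluorescence (405/540 nm) gave viability.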
# [15] = qHTS drug screen for cell cycle checkpoint inhibitors in PARPi-resistant BRCA-mutant ovarian cancer cell lines. (AID 1963452; calls by dose curve; note: potency is the fitted concentration of half-maximal effect); conditions: PEO1/OlaR viability, CellTiter-Glo luminescence, 96 h; for Z-AUC: stronger effect = lower value
# Outline: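 PEO1, PEO4 and PEO1/OlaR ovarian cancer cells, 600 per well, exposed 96 h at 37C to a dilution series. Viability read by CellTiter-Glo luminescence, normalized to DMSO and empty wells; activity summarized as Z-AUC.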
# Cytochrome P450 2C19 (Homo sapiens), sequence (P33261 whole entry, looked up): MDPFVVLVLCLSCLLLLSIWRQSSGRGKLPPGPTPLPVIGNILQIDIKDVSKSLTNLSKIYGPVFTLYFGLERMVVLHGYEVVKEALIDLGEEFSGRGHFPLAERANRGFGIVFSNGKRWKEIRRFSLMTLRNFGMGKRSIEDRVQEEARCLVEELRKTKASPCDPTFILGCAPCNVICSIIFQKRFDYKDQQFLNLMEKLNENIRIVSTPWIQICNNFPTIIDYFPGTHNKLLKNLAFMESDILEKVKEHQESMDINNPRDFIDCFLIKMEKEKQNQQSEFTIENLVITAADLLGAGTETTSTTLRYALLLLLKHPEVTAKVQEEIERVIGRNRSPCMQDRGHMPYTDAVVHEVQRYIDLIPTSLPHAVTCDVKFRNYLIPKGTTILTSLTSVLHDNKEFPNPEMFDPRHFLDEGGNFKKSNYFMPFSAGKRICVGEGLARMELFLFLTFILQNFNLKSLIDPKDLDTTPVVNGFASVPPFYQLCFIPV
# Cytochrome P450 3A4 (Homo sapiens), sequence (P08684 whole entry, looked up, canonical isoform): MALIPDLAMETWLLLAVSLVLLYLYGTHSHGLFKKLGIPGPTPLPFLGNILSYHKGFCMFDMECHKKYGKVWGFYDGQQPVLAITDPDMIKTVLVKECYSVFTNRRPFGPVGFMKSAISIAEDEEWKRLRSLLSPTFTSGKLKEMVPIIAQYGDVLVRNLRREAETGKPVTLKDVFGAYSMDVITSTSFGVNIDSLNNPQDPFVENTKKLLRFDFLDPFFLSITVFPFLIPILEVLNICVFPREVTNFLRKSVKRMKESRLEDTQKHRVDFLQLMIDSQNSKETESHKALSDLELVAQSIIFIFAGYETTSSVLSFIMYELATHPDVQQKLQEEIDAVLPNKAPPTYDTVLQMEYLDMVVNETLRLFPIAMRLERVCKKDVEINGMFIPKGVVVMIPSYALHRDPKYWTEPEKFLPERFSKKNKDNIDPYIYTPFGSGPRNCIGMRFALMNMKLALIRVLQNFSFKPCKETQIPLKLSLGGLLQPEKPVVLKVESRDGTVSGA
# Cytochrome P450 2D6 (Homo sapiens), sequence (P10635 whole entry, looked up): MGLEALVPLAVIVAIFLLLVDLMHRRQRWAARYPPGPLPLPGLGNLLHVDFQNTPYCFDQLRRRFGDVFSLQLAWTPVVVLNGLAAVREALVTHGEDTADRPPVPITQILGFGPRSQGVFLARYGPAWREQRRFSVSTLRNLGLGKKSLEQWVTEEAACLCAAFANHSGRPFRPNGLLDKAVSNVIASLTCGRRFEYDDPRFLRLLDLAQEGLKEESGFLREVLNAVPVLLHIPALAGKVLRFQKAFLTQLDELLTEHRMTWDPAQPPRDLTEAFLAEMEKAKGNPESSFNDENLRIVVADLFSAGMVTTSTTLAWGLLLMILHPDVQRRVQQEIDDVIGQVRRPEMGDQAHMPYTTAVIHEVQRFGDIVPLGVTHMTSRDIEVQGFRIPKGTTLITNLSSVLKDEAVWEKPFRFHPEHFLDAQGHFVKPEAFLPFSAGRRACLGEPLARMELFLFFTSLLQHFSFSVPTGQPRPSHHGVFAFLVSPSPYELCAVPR
# Nuclear receptor subfamily 1 group I member 2 (Homo sapiens), sequence (O75469 whole entry, looked up): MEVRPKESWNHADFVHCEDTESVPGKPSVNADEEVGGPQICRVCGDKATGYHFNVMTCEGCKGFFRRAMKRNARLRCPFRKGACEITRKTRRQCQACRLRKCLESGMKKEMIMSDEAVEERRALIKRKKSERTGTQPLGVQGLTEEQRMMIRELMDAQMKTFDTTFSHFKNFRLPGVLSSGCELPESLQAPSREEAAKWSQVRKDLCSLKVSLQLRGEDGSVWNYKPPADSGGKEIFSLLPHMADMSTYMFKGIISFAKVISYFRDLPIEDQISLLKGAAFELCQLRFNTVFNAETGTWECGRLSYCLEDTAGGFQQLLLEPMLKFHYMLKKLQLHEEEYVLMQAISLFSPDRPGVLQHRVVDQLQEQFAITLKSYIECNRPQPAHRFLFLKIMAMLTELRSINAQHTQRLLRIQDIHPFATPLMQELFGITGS
# Cytochrome P450 2C9 (Homo sapiens), sequence (P11712 whole entry, looked up): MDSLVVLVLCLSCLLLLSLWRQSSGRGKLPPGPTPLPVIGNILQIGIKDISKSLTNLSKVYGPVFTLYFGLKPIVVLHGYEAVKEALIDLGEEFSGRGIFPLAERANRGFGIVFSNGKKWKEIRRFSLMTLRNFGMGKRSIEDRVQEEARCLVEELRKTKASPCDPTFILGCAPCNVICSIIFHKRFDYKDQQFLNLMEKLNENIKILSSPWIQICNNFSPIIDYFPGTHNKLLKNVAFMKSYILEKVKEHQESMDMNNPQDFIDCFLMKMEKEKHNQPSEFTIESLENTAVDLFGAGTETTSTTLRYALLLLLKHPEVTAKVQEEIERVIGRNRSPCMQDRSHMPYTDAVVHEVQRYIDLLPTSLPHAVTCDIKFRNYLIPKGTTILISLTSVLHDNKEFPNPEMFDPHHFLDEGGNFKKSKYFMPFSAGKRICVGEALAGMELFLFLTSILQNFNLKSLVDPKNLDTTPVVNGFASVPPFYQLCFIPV
compound,measurement,setting,value
CN1C(CCl)Nc2cc(Cl)c(S(N)(=O)=O)cc2S1(=O)=O (stereo not given),outcome,[1],inactive
same,Potency,[2],inactive
same,Potency,[3],inactive
same,outcome,[4],inactive
same,"activity, negative = inhibition","[5]; at 28.7 µM (top of the series), parasite line A",6.24% (inactive)
same,"activity, negative = inhibition","[5]; at 28.7 µM (top of the series), parasite line B",-11.6% (inactive)
same,Potency,3D7,inactive
same,Potency,7G8,inactive
same,Potency,AA1029,inactive
COC(=O)CCc1ccc(OCC(O)CNC(C)C)cc1 (stereo not given),outcome,[1],inactive
same,Potency,[2],inactive
same,Potency,[3],inactive
same,outcome,[4],inactive
Cc1onc(-c2c(Cl)cccc2Cl)c1C(=O)N[C@@H]1C(=O)N2[C@@H]1SC(C)(C)[C@@H]2C(=O)O,outcome,[1],inactive
same,Potency,[2],inactive
same,Potency,[3],inactive
COC(=O)C1=C(C)NC(C)=C(C(=O)O[C@@H]2CCCN(Cc3ccccc3)C2)[C@@H]1c1cccc([N+](=O)[O-])c1,outcome,[1],inactive
same,Potency,[2],inactive
same,outcome,[4],inactive
COc1ccc(CN2CCN(C(c3ccc(F)cc3)c3ccc(F)cc3)CC2)c(OC)c1OC,outcome,[1],inactive
same,Potency,[2],inactive
same,Potency,[3],inactive
same,outcome,[4],inactive
same,Potency,[5]; parasite line A,8.91 µM (active)
same,Potency,[5]; parasite line B,8.91 µM (active)
same,Potency,3D7,7.94 µM (active)
same,Potency,7G8,2.82 µM (active)
same,Potency,AA1029,10 µM (active)
Nc1nc2ncc(CNc3ccc(C(=O)N[C@@H](CCC(=O)O)C(=O)O)cc3)nc2c(=O)[nH]1,outcome,[6],inactive
same,outcome,[7],inactive
same,outcome,[8],inactive
same,Potency,[9],3.55 µM (active)
same,outcome,[10],inactive
same,max response,[11],-4.69% (inactive)
same,outcome,[12],inactive
same,outcome,[13],inactive
same,outcome,[14],inactive
CC(CCc1ccccc1)NCC(O)c1ccc(O)c(C(N)=O)c1 (stereo not given),outcome,[1],inactive
same,Potency,[2],inactive
same,Potency,[3],inactive
same,outcome,[4],inactive
CN(C)CCCOc1nn(Cc2ccccc2)c2ccccc12,outcome,[1],inactive
same,Potency,[2],inactive
same,Potency,[3],inactive
same,outcome,[4],inactive
same,"activity, negative = inhibition","[5]; at 12.8 µM (top of the series), parasite line A",-0.403% (inactive)
same,"activity, negative = inhibition","[5]; at 12.8 µM (top of the series), parasite line B",-0.662% (inactive)
same,Potency,3D7,inactive
Nc1ccn([C@@H]2O[C@H](CO)[C@@H](O)C2(F)F)c(=O)n1,outcome,[1],inactive
same,Potency,[2],inactive
same,Potency,[3],inactive
same,outcome,[4],inactive
same,Potency,[15],0.0078 µM (active)
same,Z-AUC,[15]; measured here: PEO1 parental Z-AUC,-3.27
same,Z-AUC,[15]; measured here: PEO4 Z-AUC,-1.86

# Reference: PubChem BioAssay (NCATS)
